The supplement of paper PMC8728848
This is one part of a sample in which the strongest signals are shown more often than they occur.

Key:
Assay in all cases: glycan array binding signal (z-score within array); higher = stronger binding
Details in all cases: glycan notation: IUPAC condensed, linker removed; mutation: Q318A
[1] = target: GlcNAc(b1-6)Gal(b1-4)GlcNAc
Outline: (§1)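 The binding signal is a Z-score computed within each array. Data were drawn from 3228 arrays in the Consortium for Functional Glycomics database, restricted to those with a known protein sequence. Scores were averaged over arrays of the same protein sequence at different concentrations or buffers, and over linkers, and negative values can be taken as non-binding.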

Kdn(a2-3)Gal(b1-3)GalNAc = target: Kdn(a2-3)Gal(b1-3)GalNAc
Outline: as §1

[2] = target: Man(a1-3)[Man(a1-6)]Man(a1-6)[Man(a1-3)]Man
Outline: as §1

[3] = target: Neu5Ac(a2-3)Gal(b1-3)GalNAc(b1-4)Gal(b1-4)Glc
Outline: as §1

[4] = target: Neu5Ac(a2-3)Gal(b1-3)GlcNAc(b1-2)[Neu5Ac(a2-3)Gal(b1-3)GlcNAc(b1-4)]Man(a1-6)[Neu5Ac(a2-3)Gal(b1-3)GlcNAc(b1-2)Man(a1-3)]Man(b1-4)GlcNAc(b1-4)GlcNAc
Outline: as §1

[5] = target: Neu5Ac(a2-3)Gal(b1-4)GlcNAc
Outline: as §1

[6] = target: Neu5Ac(a2-3)Gal(b1-4)GlcNAc(b1-2)Man
Outline: as §1

[7] = target: Neu5Ac(a2-3)Gal(b1-4)GlcNAc(b1-3)[Neu5Ac(a2-3)Gal(b1-4)GlcNAc(b1-6)]GalNAc
Outline: as §1

[8] = target: Neu5Ac(a2-3)Gal(b1-4)GlcNAc(b1-6)[Gal(b1-3)]GalNAc
Outline: as §1

[9] = target: Neu5Ac(a2-3)Gal(b1-4)[Fuc(a1-3)]GlcNAc(b1-2)Man
Outline: as §1

[10] = target: Neu5Ac(a2-3)Gal(b1-4)[Fuc(a1-3)]GlcNAc(b1-6)[Neu5Ac(a2-3)Gal(b1-3)]GalNAc
Outline: as §1

[11] = target: Neu5Ac(a2-6)Gal(b1-4)GlcNAc(b1-2)Man(a1-3)[Gal(b1-4)GlcNAc(b1-2)Man(a1-6)]Man(b1-4)GlcNAc(b1-4)GlcNAc
Outline: as §1

[12] = target: Neu5Ac(a2-6)Gal(b1-4)GlcNAc(b1-2)Man(a1-3)[Man(a1-6)]Man(b1-4)GlcNAc(b1-4)GlcNAc
Outline: as §1

[13] = target: Neu5Ac(a2-6)Gal(b1-4)GlcNAc(b1-2)[Neu5Ac(a2-6)Gal(b1-4)GlcNAc(b1-4)]Man(a1-3)[GlcNAc(b1-4)][Neu5Ac(a2-6)Gal(b1-4)GlcNAc(b1-2)[Neu5Ac(a2-6)Gal(b1-4)GlcNAc(b1-6)]Man(a1-6)]Man(b1-4)GlcNAc(b1-4)GlcNAc
Outline: as §1

[14] = target: Neu5Ac(a2-6)Gal(b1-4)GlcNAc(b1-3)Gal(b1-4)GlcNAc
Outline: as §1

[15] = target: Neu5Ac(a2-6)GlcNAc(b1-4)GlcNAc(b1-4)GlcNAc
Outline: as §1

Neu5Gc(a2-6)GalNAc = target: Neu5Gc(a2-6)GalNAc
Outline: as §1

B1: SUN4 (Saccharomyces cerevisiae), P53616 (protein)
chain: MGSSHHHHHHSSGLVPRGSHNGSIYGDLADFSGPYEKFEDGTIPCGQFPSGQGVIPISWLDEGGWSGVENTDTSTGGSCKEGSYCSYACQPGMSKTQWPSDQPSDGRSIGGLLCKDGYLYRSNTDTDYLCEWGVDAAYVVSELSNDVAICRTDYPGTENMVIPTYVQAGDSLPLTVVDQDTYYTWQGLKTSAAYYVNNAGISVEDACVWGSSSSGVGNWAPLNFGAGSSDGVAYLSLIPNPNNGNALNFNVKIVAADDSSTVNGECIYENGSFSGGSDGCTVSVTAGKAKFVLYN
**Q.** What does the source list for B1?
**A.** glycan array binding signal (z-score) [1]: -0.7; glycan array binding signal (z-score) (Kdn(a2-3)Gal(b1-3)GalNAc): -0.503; glycan array binding signal (z-score) [2]: 1.55; glycan array binding signal (z-score) [3]: 1.67; glycan array binding signal (z-score) [4]: 1.64; glycan array binding signal (z-score) [5]: -0.355; glycan array binding signal (z-score) [6]: 0.689; glycan array binding signal (z-score) [7]: 2.5; glycan array binding signal (z-score) [8]: -0.111; glycan array binding signal (z-score) [9]: -0.965; glycan array binding signal (z-score) [10]: 3.41; glycan array binding signal (z-score) [11]: -0.494; glycan array binding signal (z-score) [12]: -1; glycan array binding signal (z-score) [13]: -0.64; glycan array binding signal (z-score) [14]: -0.838; glycan array binding signal (z-score) [15]: -0.241; glycan array binding signal (z-score) (Neu5Gc(a2-6)GalNAc): -0.69
